From PMC7862700, “An all-to-all approach to the identification of sequence-specific readers for epigenetic DNA modifications on cytosine”

How the values were obtained:
Assay in all cases: DAPPL (digital affinity profiling via proximity ligation, sequencing); 10 mM Tris-HCl pH 7.5, 50 mM NaCl, 1 mM DTT, 4% glycerol, room temperature, 30 min; GST-TFs on glutathione beads, 16-mer random dsDNA library, 0.1% formaldehyde crosslink after washing; high values mean tight binding
Conditions in all cases: protein: recombinant; tags: N-terminal GST; dsDNA, one strand shown
[1] = molecular target: T1, FLI1 (Homo sapiens, UniProt Q01543 1-452)
T1 sequence: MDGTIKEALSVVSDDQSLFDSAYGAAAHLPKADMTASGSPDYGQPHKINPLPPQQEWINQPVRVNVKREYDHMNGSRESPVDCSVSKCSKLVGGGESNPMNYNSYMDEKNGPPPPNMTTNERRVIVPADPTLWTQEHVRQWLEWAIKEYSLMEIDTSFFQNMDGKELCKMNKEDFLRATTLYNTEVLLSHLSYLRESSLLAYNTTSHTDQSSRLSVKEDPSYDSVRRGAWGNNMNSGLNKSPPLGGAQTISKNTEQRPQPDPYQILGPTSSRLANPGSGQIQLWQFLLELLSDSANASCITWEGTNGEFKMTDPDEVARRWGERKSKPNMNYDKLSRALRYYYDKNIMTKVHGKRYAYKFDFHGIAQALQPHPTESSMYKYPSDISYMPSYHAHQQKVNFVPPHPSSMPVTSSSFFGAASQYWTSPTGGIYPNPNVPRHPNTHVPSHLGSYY
Procedure, shortened: (§1)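 Binding signal is defined as a hexamer's read frequency for one factor over its frequency for the tag-only sample. To obtain reads, GST-fused human transcription factors were expressed in yeast, captured on glutathione beads, barcoded with DNA and pooled with that sample. Pools met 200 nmole of a 16-mer random double-stranded DNA library in Tris/NaCl/DTT/glycerol buffer for 30 min at room temperature before washing, 0.1% formaldehyde crosslinking, proximity ligation (BsaI/T4 ligase, 1 h, 37 °C), PCR and Illumina NextSeq500 sequencing.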

[2] = molecular target: T2, ELK1 (Homo sapiens, UniProt P19419 1-428)
T2 sequence: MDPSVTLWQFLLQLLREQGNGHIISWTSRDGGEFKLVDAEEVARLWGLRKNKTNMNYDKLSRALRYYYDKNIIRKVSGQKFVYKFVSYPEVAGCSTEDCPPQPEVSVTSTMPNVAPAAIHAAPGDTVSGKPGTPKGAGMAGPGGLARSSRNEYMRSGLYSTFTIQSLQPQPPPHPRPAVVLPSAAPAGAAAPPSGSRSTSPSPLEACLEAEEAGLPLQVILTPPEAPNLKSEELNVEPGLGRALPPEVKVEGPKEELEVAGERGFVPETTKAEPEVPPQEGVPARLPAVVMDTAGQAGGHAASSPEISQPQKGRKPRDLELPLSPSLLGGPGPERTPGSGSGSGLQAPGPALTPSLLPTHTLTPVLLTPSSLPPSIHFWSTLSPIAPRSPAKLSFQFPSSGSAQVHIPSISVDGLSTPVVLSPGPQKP
Procedure, shortened: as §1

[3] = molecular target: T3, GABPA (Homo sapiens, UniProt Q06546 1-454)
T3 sequence: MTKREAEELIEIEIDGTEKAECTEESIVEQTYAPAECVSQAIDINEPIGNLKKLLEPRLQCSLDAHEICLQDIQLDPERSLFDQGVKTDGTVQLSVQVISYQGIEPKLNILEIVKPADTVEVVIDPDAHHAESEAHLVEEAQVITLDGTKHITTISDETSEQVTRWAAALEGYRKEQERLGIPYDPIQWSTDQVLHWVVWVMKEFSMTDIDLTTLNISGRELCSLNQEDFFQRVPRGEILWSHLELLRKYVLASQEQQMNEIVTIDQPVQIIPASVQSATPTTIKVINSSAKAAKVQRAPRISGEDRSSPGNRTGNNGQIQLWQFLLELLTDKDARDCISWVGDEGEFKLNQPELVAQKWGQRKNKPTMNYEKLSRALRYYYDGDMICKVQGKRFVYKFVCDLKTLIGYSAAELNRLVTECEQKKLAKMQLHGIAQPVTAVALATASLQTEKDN
Procedure, shortened: as §1

[4] = molecular target: T4, ERG (Homo sapiens, UniProt P11308 1-479)
T4 sequence: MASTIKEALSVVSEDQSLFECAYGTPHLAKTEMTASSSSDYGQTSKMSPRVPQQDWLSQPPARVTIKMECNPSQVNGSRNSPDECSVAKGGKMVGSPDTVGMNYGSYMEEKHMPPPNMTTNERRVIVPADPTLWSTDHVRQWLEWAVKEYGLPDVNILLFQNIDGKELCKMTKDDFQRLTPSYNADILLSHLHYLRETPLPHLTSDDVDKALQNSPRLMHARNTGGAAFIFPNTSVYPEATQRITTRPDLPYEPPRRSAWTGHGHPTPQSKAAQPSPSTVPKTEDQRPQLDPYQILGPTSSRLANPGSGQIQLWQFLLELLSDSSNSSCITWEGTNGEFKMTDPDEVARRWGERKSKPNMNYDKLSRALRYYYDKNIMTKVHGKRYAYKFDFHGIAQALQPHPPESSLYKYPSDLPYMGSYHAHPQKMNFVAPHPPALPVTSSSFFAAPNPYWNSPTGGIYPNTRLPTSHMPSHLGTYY
Procedure, shortened: as §1

[5] = molecular target: ELF1 (Homo sapiens, UniProt P32519 1-619)
Chain of ELF1 (P32519 whole entry): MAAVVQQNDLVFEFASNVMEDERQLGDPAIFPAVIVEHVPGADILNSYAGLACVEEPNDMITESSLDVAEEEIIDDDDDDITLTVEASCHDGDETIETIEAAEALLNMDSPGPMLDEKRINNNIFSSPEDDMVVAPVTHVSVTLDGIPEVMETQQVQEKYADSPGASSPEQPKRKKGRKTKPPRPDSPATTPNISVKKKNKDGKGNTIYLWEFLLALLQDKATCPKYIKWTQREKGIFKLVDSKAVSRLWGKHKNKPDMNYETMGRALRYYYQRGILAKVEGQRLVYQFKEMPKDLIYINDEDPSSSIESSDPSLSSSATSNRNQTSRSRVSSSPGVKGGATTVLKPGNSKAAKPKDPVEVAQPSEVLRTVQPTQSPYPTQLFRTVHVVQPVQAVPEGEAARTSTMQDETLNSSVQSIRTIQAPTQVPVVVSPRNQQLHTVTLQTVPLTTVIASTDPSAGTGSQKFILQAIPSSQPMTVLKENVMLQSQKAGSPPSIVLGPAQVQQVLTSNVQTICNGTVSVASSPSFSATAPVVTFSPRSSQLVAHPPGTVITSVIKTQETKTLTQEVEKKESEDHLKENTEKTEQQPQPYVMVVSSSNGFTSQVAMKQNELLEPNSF
Procedure, shortened: as §1

[6] = molecular target: T5, EHF (Homo sapiens, UniProt Q9NZC4 1-300)
T5 sequence: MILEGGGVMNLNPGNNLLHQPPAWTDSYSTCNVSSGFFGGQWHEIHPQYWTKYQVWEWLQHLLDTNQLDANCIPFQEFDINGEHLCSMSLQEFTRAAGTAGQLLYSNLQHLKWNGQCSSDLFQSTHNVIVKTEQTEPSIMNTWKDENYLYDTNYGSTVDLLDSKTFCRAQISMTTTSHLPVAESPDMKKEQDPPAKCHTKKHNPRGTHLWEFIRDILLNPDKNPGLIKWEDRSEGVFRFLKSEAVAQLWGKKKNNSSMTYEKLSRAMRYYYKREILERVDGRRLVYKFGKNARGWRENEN
Procedure, shortened: as §1

[7] = molecular target: SPI1 (Homo sapiens, UniProt P17947 1-270)
Procedure, shortened: as §1

[8] = molecular target: SPIB (Homo sapiens, UniProt Q01892 1-262)
Chain of SPIB (Q01892 whole entry): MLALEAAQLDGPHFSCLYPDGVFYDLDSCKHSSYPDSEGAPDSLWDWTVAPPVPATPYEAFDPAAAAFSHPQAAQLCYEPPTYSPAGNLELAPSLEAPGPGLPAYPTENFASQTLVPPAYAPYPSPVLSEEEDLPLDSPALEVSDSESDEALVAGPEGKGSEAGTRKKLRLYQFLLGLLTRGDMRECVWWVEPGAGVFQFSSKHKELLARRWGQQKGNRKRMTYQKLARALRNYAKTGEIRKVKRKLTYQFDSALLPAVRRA
Procedure, shortened: as §1

[9] = molecular target: T6, ELK3 (Homo sapiens, UniProt P41970 1-407)
T6 sequence: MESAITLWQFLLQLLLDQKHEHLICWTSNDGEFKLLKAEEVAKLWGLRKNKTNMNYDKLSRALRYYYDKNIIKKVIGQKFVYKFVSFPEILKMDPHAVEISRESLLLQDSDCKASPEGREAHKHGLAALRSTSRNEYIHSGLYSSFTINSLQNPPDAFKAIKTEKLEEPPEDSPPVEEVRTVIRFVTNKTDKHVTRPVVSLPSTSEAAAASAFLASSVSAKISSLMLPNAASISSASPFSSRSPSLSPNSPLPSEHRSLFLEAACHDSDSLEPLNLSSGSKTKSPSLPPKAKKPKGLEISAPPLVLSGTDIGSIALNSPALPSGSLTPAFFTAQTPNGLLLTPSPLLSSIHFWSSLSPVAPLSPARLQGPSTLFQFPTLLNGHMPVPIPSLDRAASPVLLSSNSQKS
Procedure, shortened: as §1

Sequence: CGACAA
- binding signal [1]: 1.17 fold enrichment (6-mer frequency, TF over GST control)
- binding signal [2]: 1.09 fold enrichment (6-mer frequency, TF over GST control)
- binding signal [3]: 1.26 fold enrichment (6-mer frequency, TF over GST control)
- binding signal [4]: 1.17 fold enrichment (6-mer frequency, TF over GST control)
- binding signal [5]: 1.21 fold enrichment (6-mer frequency, TF over GST control)
- binding signal [6]: 1.24 fold enrichment (6-mer frequency, TF over GST control)
- binding signal [7]: 1.12 fold enrichment (6-mer frequency, TF over GST control)
- binding signal [8]: 1.2 fold enrichment (6-mer frequency, TF over GST control)
- binding signal [9]: 1.07 fold enrichment (6-mer frequency, TF over GST control)
